About 83,000 compounds went through this panel and 20% of them were active in at least one assay; those are over-represented in the sample as a whole.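 Each cell line was grown in a 96-well plate and treated with one concentration of compound for 48 hours. Values below 10 were considered active.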 A number with no mark means an inactive call. Activity calls are given as the source filed them.
What follows are molecules tested on IGROV1 ovarian (assay: NCI-60 one-dose screen, 48 h (100 = growth as untreated, 0 = no growth, -100 = all killed)). Details: 10 µM unless noted.
`COc1ccc2c(c1)CC[C@@H]1[C@@H]2CC[C@]2(C)[C@@H](O)C(=O)C[C@@H]12` gave a growth of 115%.
Molecule `C[C@@H]1CN(c2nc3c(cc2F)c(=O)c(C(=O)O)cn3C(C)(C)C)C[C@H](C)N1` has a growth of 121%.
`NS(=O)(=O)c1ccc(-n2ncc3c(NC4CCCCC4)ncnc32)cc1` showed a growth of 78%.
`CCOC(=O)C1=CCC(n2cc(C)c(=O)[nH]c2=O)O1` (centres undefined) was tested, and the growth was 86.3%.
For `O=CNc1ccc2c(c1)Cc1cc([N+](=O)[O-])ccc1-2`, the growth was 30.7%.
In the case of `CC(=O)[C@H]1CC[C@H]2[C@@H]3C[C@H](C)C4=CC(=O)CC[C@]4(C)[C@H]3C(=O)C[C@]12C`, the growth is reported as 98.6%.
For `Cc1ccc2nc(SCC(=O)Nc3ccc(-c4nc5ccccc5s4)c(Cl)c3)[nH]c2c1`, the growth was 100%.
`Cc1ccc(C(=O)Cc2ccccc2)c(O)c1` was tested, and the growth was 107%.
Work on `ICCC(c1ccccc1)(c1ccccc1)c1ccccc1` yielded a growth of 61.7%.
`c1ccc(CN=C(NCc2ccccc2)NCc2ccccc2)cc1` showed a growth of 60.4%.
For `Oc1ccc(/C=N/Nc2nc3ccccc3s2)c(O)c1`, the growth was 22.3%.
Work on `O=C(CC(C(=O)c1ccccc1)N1CCN(Cc2ccccc2)CC1)c1ccccc1` (centres undefined) yielded a growth of 119%.
For `CC(NC(N)=S)c1ccccc1` (centres undefined), the growth was 110%.
In the case of `C[C@]12CCC(=O)C=C1CC[C@H]1[C@@H]3C[C@@H](O)[C@](O)(C(=O)CO)[C@@]3(C)C[C@H](O)[C@@]12F`, the growth is reported as 97.6%.
`O=C(Nc1ccc2c(c1)C(=O)c1ccccc1-2)c1ccccc1` gave a growth of 73.4%.
`COC(=O)C1=CCC(n2cnc3c(N)ncnc32)O1` (centres undefined) gave a growth of 109%.
In the case of `CCN(Cc1cccc(S(=O)(=O)[O-])c1)c1ccc(C(=C2C=CC(=[N+](CC)Cc3cccc(S(=O)(=O)O)c3)C=C2)c2ccccc2S(=O)(=O)O)cc1`, the growth is reported as 110%.
Molecule `CC(NC(=O)Oc1cccc2ccccc12)c1ccccc1` (centres undefined) has a growth of 116%.
For `OC(c1cc(-c2cccc(Cl)c2)nc2ccccc12)C1CCCCN1` (centres undefined), the growth was -61.7% (active).
In the case of `O=C(Nc1ccccc1OC(=O)c1ccccc1)c1ccccc1`, the growth is reported as 90.6%.
`Cc1ccccc1NC(=O)NC(CC(N)=O)c1ccc2c(c1)nc(-c1cccc(Oc3ccc(C(C)(C)C)cc3)c1)n2CCCN1CCCCC1C` (centres undefined) gave a growth of 46.4%.
`O=C(C(=O)c1cc(Br)ccc1O)c1cc(Br)ccc1O` showed a growth of 32.3%.
Molecule `Fc1ccccc1C1c2ccccc2-c2nccn21` (centres undefined) has a growth of 79.6%.
`COc1cc(/C=C\C(C)=N\Nc2ccccc2)ccc1O` gave a growth of 96%.
With `COc1cc(/C=N/NC(=O)c2ccc(C(F)(F)F)nc2Nc2ccc(Cl)cc2C)ccc1O` the growth was 25.1%.
Work on `O=Cc1ccccc1C(=O)O` yielded a growth of 110%.
`COc1cc(NC(=O)NCc2ccco2)ccc1-c1ccc(NC(=O)NCc2ccco2)cc1OC` gave a growth of 72.9%.
In the case of `COc1cccc(/C=N/Nc2nc3ccccc3s2)c1OC`, the growth is reported as 81.9%.
`O=C(N/N=C/c1ccc(Cl)cc1Cl)c1ccccc1Nc1cccc(C(F)(F)F)c1` gave a growth of 43.8%.
For `COc1ccc(NS(=O)(=O)N2CCCCC2)cc1`, the growth was 110%.
In the case of `O=c1c2ccccc2c2nccn2c2cc(Cl)ccc12`, the growth is reported as 61.7%.
For `COc1ccc(-c2ccc(O)c(C(=O)/C=C/c3cc(OC)c(OC)c(OC)c3)c2)cc1`, the growth was 78.3%.
With `Cn1cnc([N+](=O)[O-])c1Sc1nc(N)nc2nc[nH]c12` the growth was -13.1% (active).
`Cc1cc(=O)oc2cc(OCCn3c(C)nn(-c4ccc(Cl)cc4)c3=O)ccc12` showed a growth of 59.7%.
`O=C1C=CC(=O)N1c1ccccn1` gave a growth of 113%.
With `CCN(CC)c1ccc(N=C2C=CC(=O)C=C2NC(C)=O)cc1` the growth was 96.7%.
For `CC1CN(C2CCCCC2)C(=O)NC1=O` (centres undefined), the growth was 110%.
For `COc1ccc2cc(C3=CC(=O)CCC3)ccc2c1`, the growth was 104%.
For `COc1ccc(Cl)cc1Nc1nc(C(F)(F)F)ccc1C(=O)N/N=C/c1c(Cl)cccc1Cl`, the growth was 29.6%.

— PubChem BioAssay (NCI)
